# Experimental data published in PubChem BioAssay (NCATS).
# Values joined by “and” are separate entries in the source; they are usually repeats but may differ in a detail not shown here. Identical values can stand only once. Inconclusive results are not listed. Values without a mark were called inactive. Active and inactive are the calls of the source. The call rests on the fitted dose curve; in most records, active means well fitted cell-killing curve with a large enough effect; inconclusive means small, poorly fitted or top-dose-only effect, or effect the other way; inactive means no such curve, though single readings can be large or run the other way.
# Columns and labels:
# [1] = Viability qHTS for spleen associated tyrosine kinase inhibitor (SYKi) naive MV4-11 cells (AID 1963823); further: nearly all actives have a fitted effect of over 40% in size
# Method in brief: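 In this viability screen, compounds acted on SYK inhibitor naive MV4-11 cells for three days (72 hr, 37 C). Remaining viable cells were measured by CellTiter-Glo luminescence following a 10 min room-temperature development.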
# [2] = Viability qHTS for spleen associated tyrosine kinase inhibitor (SYKi) drug resistant MV4-11 cells (AID 1963824); further: nearly all actives have a fitted effect of over 35% in size
# Method in brief: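 CellTiter-Glo luminescence, read 10 min after reagent addition, reports viability after a 72 hr compound exposure. Cells are an MV4-11 line made resistant to SYK inhibition, seeded at 500 per well onto compound-containing plates.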
# Potency means the concentration at half of the fitted maximal effect.
SMILES,Potency [1],Potency [2],viability (% of control) [1],"viability, % of control [2]"
O=C(NCc1cccc(O)c1)c1cc2cc(F)ccc2[nH]1,16.4 µM (active),13 µM (active),,
CS(=O)(=O)NCC1CCC(Nc2nc3c(s2)CCSc2ccccc2-3)CC1 (configuration not stated),2.31 µM (active),4.61 µM (active),,
C=C1C(=O)O[C@@H]2/C=C(/C)[C@@H](OC(C)=O)C/C=C(\C)C[C@@H](OC(=O)/C(=C/CO)CO)[C@@H]12,3.99 µM (active),3.55 µM (active),,
C=C1C(=O)O[C@@H]2[C@H]1CCC(C)=C(CCC(=O)O)[C@@]2(C)O,9.2 µM (active),4.11 µM (active),,
C=C1CCC[C@]2(C)CC[C@@](O)(C(=C)C(=O)O)C[C@@H]12,inactive,inactive,,
CC1C2=CC(=O)OC2(O)CC2C1CCC1C(C)(C)CCC(O)C21C (configuration not stated),12.8 µM (active),4.53 µM (active),,
COc1cc(N)c(Cl)cc1C(=O)NC[C@@H]1CCN2CCC[C@@H]12,inactive,inactive,,
C=C1C2(C)CC3C4(C)OC(C5OC56C4=CC(=O)OC6(C)C)C3(C)C13C(=O)OC(C)C3(O)C2=O (configuration not stated),inactive,inactive,,
CN1CCN(CCCN2c3ccccc3Sc3ccc(S(=O)(=O)N(C)C)cc32)CC1,11.9 µM (active),10.6 µM (active),,
CC(/C=C/C1(O)C(C)CC(O)CC1(C)C)OC1OC(CO)C(O)C(O)C1O (configuration not stated),inactive,inactive,,
CC1(C)CC[C@]2(C(=O)O[C@@H]3O[C@H](CO)[C@@H](O)[C@H](O)[C@H]3O)CC[C@]3(C)C(=CCC4[C@@]5(C)C[C@H](O)[C@H](O[C@@H]6O[C@H](C(=O)O)[C@@H](O)[C@H](O)[C@H]6O)[C@@](C)(CO)C5CC[C@]43C)C2C1 (some centres not stated),,,24.2% [at 9.25 µM],20.7% [at 9.25 µM]
CC(=O)O[C@@H]1[C@H](O[C@@H]2O[C@H](CO)[C@@H](O)[C@H](O)[C@H]2O)[C@@H](O[C@@H]2O[C@@H](C)[C@H](O)[C@@H](O[C@@H]3O[C@H](CO)[C@@H](O)[C@H](O)[C@H]3O)[C@H]2O)[C@H](OC(=O)[C@]23CCC(C)(C)C[C@H]2C2=CCC4[C@@]5(C)C[C@H](O)[C@H](O[C@@H]6O[C@H](C(=O)O)[C@@H](O)[C@H](O)[C@H]6O)[C@@](C)(C(=O)O)C5CC[C@@]4(C)[C@]2(C)CC3)O[C@@H]1C (some centres not stated),,,81.2% [at 9.25 µM],91.2% [at 9.25 µM]
CC(Sc1nc2c(cnn2-c2cccc(Cl)c2)c(=O)[nH]1)C(N)=O (configuration not stated),inactive,inactive,,
O=C(Nc1ccc(S(=O)(=O)C(F)(F)F)cc1)C1=CCN(c2ncccc2C(F)(F)F)CC1,5.8 µM (active),3.66 µM (active),,
C=C(C(=O)O)[C@H]1C[C@]2(C)C(=O)CC[C@]23O[C@H]1C[C@@H]3C,inactive,inactive,,
CC1CCC2(OC1)OC1CC3C4CC=C5CC(O)CC(O[C@@H]6OC[C@@H](O)[C@H](O)[C@H]6O)C5(C)C4CCC3(C)C1(O)C2C (some centres not stated),inactive,inactive,,
CC(C)c1ccc2c(c1)C(O)CC1C(C)(C(=O)O)CCCC21C (configuration not stated),inactive,inactive,,
CCC(CC)(NC(=O)C(C)C)C(=O)N[C@@H](CCCN=C(N)N)C(=O)NC1(C(=O)NC(c2ccc(F)cc2)c2ccc(F)cc2)CCCC1,inactive,inactive,,
Clc1ccc(Nc2nc3ccccc3c3nc(C4CCCCC4)[nH]c23)cc1Cl,18.4 µM (active),8.2 µM (active),,

SMILES,Potency [1],Potency [2],viability (% of control) [1],"viability, % of control [2]"
CCC(C)/C=C(C)/C=C/C1=CC2=C(Cl)C(=O)C(C)(OC(C)=O)C(=O)C2=CN1C1CCCCN(C(CCC(N)=O)C(=O)O)C1=O (configuration not stated),inactive,inactive,,
COC1=CC(=O)O/C1=C(/OC)[C@@H]1O[C@H]1c1ccccc1,23.1 µM (active),10.3 µM (active),,
CC(C)CC[C@@H](O)[C@](C)(O)[C@H]1CC[C@@]2(O)C3=CC(=O)[C@@H]4C[C@@H](O)[C@@H](O)C[C@]4(C)[C@H]3CC[C@]12C,inactive,inactive,,
C=C1C(=O)OC2C=C(C)CC/C=C(\CO)CC(O)C12 (configuration not stated),10.3 µM (active),11.6 µM (active),,
CC#CC(=O)N1CC[C@@H](n2c(=O)n(-c3ccc(Oc4ccccc4)cc3)c3c(N)ncnc32)C1,7.42 µM (active),8.33 µM (active),,
COC(=O)C1=COC(OC2OC(CO)C(O)C(O)C2O)C2C(C)CC(=O)C12O (configuration not stated),inactive,inactive,,
C[C@@H]1C(=O)OC[C@H]2C(C(=O)O)=C[C@@H]3CC(C)(C)C[C@]312,inactive,inactive,,
CCOC(=O)c1cnn(-c2ccc(NC(=O)C(Cl)=C(Cl)Cl)cc2)c1C(F)(F)F,0.58 µM (active),0.366 µM (active),,
Cc1ccc([C@@H]2O[C@H](CO)[C@@H](O)[C@H](O)[C@H]2O)cc1Cc1ccc(-c2ccc(F)cc2)s1,18.6 µM (active),16.6 µM (active),,
C[C@@H]1COCCN1c1cc(C2(S(C)(=O)=O)CC2)nc(-c2cccc3[nH]ccc23)n1,0.58 µM (active),0.366 µM (active),,
C=C[C@H]1C(O[C@@H]2O[C@H](CO)[C@@H](O)[C@H](O)[C@H]2O)OC=C2C(=O)N3CCc4c([nH]c5ccccc45)[C@H]3C[C@H]21 (some centres not stated),inactive,inactive,,
CC/C=C\C(O)C(O)C1=C(C)C(=O)C2(O1)C(=O)NC(OC)(C(=O)c1ccccc1)C2O (configuration not stated),inactive,inactive,,
c1ccc(-c2cnn3cc(-c4ccc(OCCN5CCOCC5)cc4)cnc23)cc1,0.0184 µM (active),0.058 µM (active),,
CCOc1nc2cccc(C(=O)OCc3oc(=O)oc3C)c2n1Cc1ccc(-c2ccccc2-c2noc(O)n2)cc1,inactive,inactive,,
C[C@@H]1O[C@@H](O[C@@H]2CO[C@@H](O[C@H]3CC[C@@]4(C)C(CC[C@]5(C)C4CC=C4[C@@H]6CC(C)(C)CC[C@]6(C(=O)O[C@@H]6O[C@H](CO)[C@@H](O)[C@H](O)[C@H]6O)CC[C@]45C)[C@]3(C)CO)[C@H](O)[C@H]2O[C@@H]2O[C@H](CO)[C@@H](O)[C@H](O)[C@H]2O)[C@H](O)[C@H](O)[C@H]1O (some centres not stated),,,57.4% [at 9.25 µM],62.6% [at 9.25 µM]
COc1cc([C@H]2OC[C@](O)(Cc3ccc(O[C@@H]4O[C@H](CO)[C@@H](O)[C@H](O)[C@H]4O)c(OC)c3)[C@@H]2CO)ccc1O,inactive,inactive,,
COC(=O)C12C(=O)C(C)=C(O)C1(C)C(C)=CC1C3(CO)CCC(O)C(C)(C)C3CCC12C (configuration not stated),inactive,inactive,,
O=C(NS(=O)(=O)c1ccc(Br)s1)c1ccc(Cl)cc1Cl,7.31 µM (active),9.2 µM (active),,
O=C(/C=C/c1ccc2ccccc2n1)c1ccncc1,1.46 µM (active),1.64 µM (active),,

SMILES,Potency [1],Potency [2],viability (% of control) [1],"viability, % of control [2]"
c1nc(NCC2CCOC2)c2cc(-c3ccc4c(c3)OCO4)ccc2n1 (configuration not stated),20.6 µM (active),18.4 µM (active),,
CCCc1cc(C)[nH]c(=O)c1CNC(=O)c1cc(-c2ccc(N3CCN(C(C)C)CC3)nc2)cc2c1cnn2C(C)C,13 µM (active) and 5.9 µM (active),8.2 µM (active) and 8.33 µM (active),,
COc1cc(CCCO)ccc1O[C@@H]1O[C@H](CO)[C@@H](O)[C@H](O)[C@H]1O,inactive,inactive,,
CC1(CO)CC(O)C2(C)CCC3(C)C(=CCC4C5(C=O)CCC(OC6OC(C(=O)O)C(O)C(O)C6OC6OC(C(=O)O)C(O)C(O)C6O)C(C)(C)C5CCC43C)C2C1 (configuration not stated),,,87.7% [at 9.25 µM],98.3% [at 9.25 µM]
CCC(C)C(=O)O[C@H]1[C@@H](O[C@H]2O[C@H](CO)[C@@H](O)[C@H](O)[C@H]2O)O[C@H](CO)[C@@H](O)[C@@H]1O (some centres not stated),inactive,inactive,,
C=C1CC23CC1CCC2C12OC(=O)C(C)(CCC1O)C2C3C(=O)O (configuration not stated),inactive,inactive,,
Cc1cc(C(=O)Nc2cccc(C(=O)Nc3cccc(C(F)(F)F)c3)c2)on1,inactive,inactive,,
O=C(OC[C@@]1(O)CO[C@@H](O[C@H]2[C@H](Oc3ccc(O)cc3)O[C@H](CO)[C@@H](O)[C@@H]2O)[C@@H]1O)c1ccc(O)cc1,inactive,inactive,,
Cc1ccccc1C(=O)Nc1ccc(C(=O)N2CCCC(N(C)C)c3ccccc32)cc1 (configuration not stated),5.96 µM (active) and 2.91 µM (active),4.73 µM (active) and 4.61 µM (active),,
C=C1CCC2C(OC(=O)C2(O)COC(C)=O)C2C(=C)C(O)CC12 (configuration not stated),inactive,inactive,,
C=C[C@@]12COC(=O)C(=C)C1[C@@H](O)[C@H](C(=C)C(=O)OC)[C@@H](OC(=O)C(=C)CO)C2 (some centres not stated),1.78 µM (active),1.59 µM (active),,
O=S(=O)(c1cccc2ccccc12)n1ccc2ccc(N3CCN4CCCC4C3)cc21 (configuration not stated),23.1 µM (active),20.6 µM (active),,
CCOC(=O)c1cc(C#N)c(N2CCC(C(=O)NS(=O)(=O)Cc3ccccc3)CC2)nc1C,inactive,inactive,,
C/C(=C\CCC(C)C1=CCC2(C)OC3=C(CC12)C(=O)C(O)CC3)CO (configuration not stated),inactive,inactive,,
O=c1nc(-c2ccccn2)sc2ccccc12,1.84 µM (active),2.59 µM (active),,
O=S(=O)(NC1CCNCC1)c1cc(S(=O)(=O)c2ccccc2)ccc1C(F)(F)F,inactive,inactive,,
CCCCCCOC(=O)NC(=N)c1ccc(NCc2nc3cc(C(=O)N(CCC(=O)OCC)c4ccccn4)ccc3n2C)cc1,2.35 µM (active),1.48 µM (active),,
CC1OC(O[C@@H]2[C@@H](O)[C@H](OC(=O)[C@]34CCC(C)(C)C[C@H]3C3=CCC5[C@@]6(C)CC[C@H](O[C@@H]7O[C@H](C(=O)O)[C@@H](O)[C@H](O[C@@H]8OC[C@@H](O)[C@H](O)[C@H]8O)[C@H]7O[C@@H]7O[C@H](CO)[C@H](O)[C@H](O)[C@H]7O)[C@@](C)(C=O)C6CC[C@@]5(C)[C@]3(C)C[C@H]4O)O[C@H](C)[C@@H]2OC2OC(C)C(OC3OCC(O)C(O)C3O)C(O)C2O)C(O)C(O)C1O (some centres not stated),,,94.8% [at 9.25 µM],106% [at 9.25 µM]
